Only some compounds are listed: those with a hit (about 22% of all), similar ones and a draw of the others.
CYP2C9 act: activators of human CYP2C9; recombinant CYP2C9, luciferin-H conversion, luminescence; active compounds read high; factor 1 = untreated enzyme, 0 = blocked; hit rate 1.4% among 96,000; AID 1024; activation factor at 5 µM; P11712;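 active = activation factor of 2 or more for CYP2C9 at a 5 µM dose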;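 also: 0 = sulfaphenazole-blocked wells and 1 = vehicle-only wells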
Target sequence (P11712 whole entry, looked up): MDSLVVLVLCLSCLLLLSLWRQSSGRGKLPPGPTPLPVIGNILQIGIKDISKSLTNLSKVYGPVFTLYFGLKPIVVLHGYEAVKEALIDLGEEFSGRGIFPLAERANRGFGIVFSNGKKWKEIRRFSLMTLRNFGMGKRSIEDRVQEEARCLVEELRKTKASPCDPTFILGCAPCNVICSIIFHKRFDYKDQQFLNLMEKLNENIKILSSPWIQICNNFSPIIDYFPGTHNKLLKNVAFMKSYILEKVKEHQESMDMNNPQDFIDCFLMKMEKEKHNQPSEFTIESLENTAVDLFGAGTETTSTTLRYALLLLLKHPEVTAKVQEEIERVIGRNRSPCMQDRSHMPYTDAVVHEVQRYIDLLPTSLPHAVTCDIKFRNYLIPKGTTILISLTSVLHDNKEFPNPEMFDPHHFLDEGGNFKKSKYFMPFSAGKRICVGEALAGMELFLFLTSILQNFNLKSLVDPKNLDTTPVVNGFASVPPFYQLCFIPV
E-sel TNF inh: blocks E-selectin expression induced by TNF alpha; hit rate 0.71% among 120,000; HUVEC TNFa-induced E-selectin immunofluorescence, high content; inhibition, % at 2 µM; AID 1246;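 active = inhibition above the batch mean plus 3 SD, and confirmed as a hit on visual image review, cut at about 43% in these data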;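 also: 0% = TNF-stimulated DMSO wells and 100% = unstimulated control wells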
CYP2C19 activ: cytochrome P450 2C19 (human) activation | P33261 | recombinant CYP2C19, luciferin-H EGE luminescence; active compounds read high; 0 = fully inhibited enzyme, 1 = untreated enzyme | activation factor at 5 µM | 96,000 tested, under 10 active | AID 1025;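 active = activation factor of at least 2 at 5 µM in the primary screen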;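 also: 0 = wells with 2.5 mM tranylcypromine and 1 = vehicle-only wells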
cytoskel mod: cytoskeleton assembly modification; HUVEC TNFa F-actin phalloidin imaging, high content; inhibition, % at 2 µM; hit rate 0.18% among 91,000; AID 836;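 active = inhibition above the batch mean plus 3 SD and confirmed as a hit by visual image inspection, cut at about 30% in these data, passing the limit was not always enough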
CYP2C9 inh: blocks human cytochrome P450 2C9; CYP2C9 Supersomes, luciferin-H conversion, luminescence; inhibition, % at 5 µM; hit rate 20% among 96,000; AID 777;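 active = blocking of liver enzyme CYP2C9 beyond about 50% at 5 µM, limit read from the data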
CYP2C19 inhib: blocks human cytochrome P450 2C19 | P33261 | CYP2C19 Supersomes, luciferin-H EGE luminescence, 30 min | inhibition, % at 5 µM | hit rate 21% among 96,000 | AID 778;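 active = CYP2C19 inhibition above a set limit at 5 µM in the primary screen, cut at about 50% in these data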;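 also: plate controls were negative control wells for no effect and 2.5 mM tranylcypromine positive control for full effect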
The depositor's hits bear a star; / = no result shown.

SMILES | CYP2C9 act | E-sel TNF inh | CYP2C19 activ | cytoskel mod | CYP2C9 inh | CYP2C19 inhib
Cc1cccc(OCc2nnc3n2CCCCC3)c1 | 1.2 | -7 | 0.9 | 5 | -16 | 14
Cc1cccc(NC(=S)NCc2cccs2)c1C | 0.9 | -5 | 0.5 | 28 | 12 | 52*
Cc1ccnc(N2CCC(C(=O)Nc3cccc(C(F)(F)F)c3)CC2)n1 | 1 | / | 0.1 | / | 4 | 91*
Cc1nc2ccccc2n1C(=O)N(C)C | / | -26 | / | / | / | /
O/N=C/c1ccn(-c2ccc(Br)cc2)c1 | / | -11 | / | / | / | /
Cc1cc(C(=O)NC2CCCc3ccccc32)c(C)o1 (stereo not drawn) | 0.3 | 5 | 0.7 | -32 | 70* | 30
COc1ccc(CNC(=O)COC(=O)CCOc2ccccc2)cc1 | / | -11 | / | / | / | /
CC(=O)c1ccc(NC(=O)CSc2nnc(NC(=O)CN3CCOCC3)s2)cc1 | 0.3 | -47 | 0.9 | / | 67* | 6
O=C(NCCN1CCOCC1)c1ccc(CS(=O)(=O)c2c(Cl)cccc2Cl)o1 | 0.9 | 8 | 1 | 9 | 6 | 4
Cc1cc(C(F)(F)F)n(-c2nc(C(=O)Nc3ccccc3Oc3ccccc3)cs2)n1 | 0.6 | / | 0.9 | -70 | 41 | 5
COC(=O)[C@H](CCSC)NC(=O)Nc1ccc(C)c(C)c1 | 0.8 | 10 | 0.4 | 14 | 22 | 62*
COc1cccc(C(=O)OCC(=O)NCCc2ccccc2)c1OC | / | 5 | / | / | / | /
Cc1cccc2sc(NC(=O)Cn3cccc3)nc12 | 0.4 | / | 0.5 | 0 | 56* | 49
CCc1c(C(=O)Nc2ccc(S(=O)(=O)N3CCOCC3)cc2)csc1C | 0.6 | -15 | 0.6 | 3 | 43 | 35
O=C(CCS(=O)(=O)Cc1ccccc1)NCc1ccco1 | 1 | -29 | 1.1 | -4 | -3 | -5
C=C(C)C1CC=C(C)/C(=N/NC(=O)COc2cccc(C)c2)C1 (stereo not drawn) | / | -9 | / | 2 | / | /
O=S(=O)(c1ccc2c(c1)OCCO2)N1CCN(Cc2ccccc2)CC1 | 1.4 | 36 | 0.2 | -13 | -40 | 82*
CCN(CC)S(=O)(=O)c1ccc2oc(C(=O)N3CCCCCC3)c(C)c2c1 | 0.4 | -4 | 1 | / | 56* | 3
CCOC(=O)Cc1c(C)nc2c(-c3ccc(Cl)cc3)c[nH]n2c1=O | 0.3 | / | 0.9 | / | 67* | 7
Cc1cc(C)n2cc(CSc3nnnn3-c3ccc(Cl)cc3)nc2n1 | 2.2* | 10 | 1.1 | -2 | -118 | -5
Cc1ccc(CSc2nnc(-c3ccco3)o2)cc1 | 0.4 | 29 | 0.5 | -4 | 63* | 48
O=C(CSC1=NCCS1)Nc1cccc(F)c1 | / | -4 | / | / | / | /
S=c1[nH]nc(-c2ccco2)n1/N=C/c1ccc(Cl)cc1 | / | 22 | / | / | / | /
O=[N+]([O-])c1ccc(Cl)c(/C=N/N2CCN(Cc3ccccc3Cl)CC2)c1 | 2.1* | -29 | 0.8 | -26 | -108 | 19
COC(=O)c1c(NC(=O)CC2SCC(C(=O)OC)NC2=O)sc2c1CCCC2 (stereo not drawn) | 2.2* | 3 | 0.3 | -2 | -124 | 69*
SMILES | CYP2C9 act | E-sel TNF inh | CYP2C19 activ | cytoskel mod | CYP2C9 inh | CYP2C19 inhib
CCCC(C(=O)NCc1ccco1)N(C(=O)CNS(=O)(=O)c1ccc(Cl)cc1)C1CCCC1 (stereo not drawn) | 0.2 | -1 | 0.1 | -9 | 80* | 92*
CN(C)CCCOC(=O)Cc1ccc(Cl)cc1 | 0.7 | 1 | 0.3 | -4 | 26 | 69*
CC(=O)Nc1ccc(S(=O)(=O)NNC(=O)COc2cccc(C)c2)cc1 | 1 | -34 | 0.8 | 19 | 3 | 16
O=C(NCC1CCCN(Cc2ccc3nonc3c2)C1)c1ccc(F)cc1 (stereo not drawn) | / | 2 | / | / | / | /
Cc1cccc(Sc2nc(-c3ccccc3)ncc2C(=O)O)c1 | / | -13 | / | / | / | /
COc1ccc(C2C(C#N)=C(N)OC3=C2C(=O)CCC3)c(OC)c1OC (stereo not drawn) | 0.8 | 11 | 0.8 | -1 | 22 | 20
Cc1cc(/C=N/NC(=O)c2nn(C)cc2Cl)c(C)n1-c1cccc(Br)c1 | / | 5 | / | / | / | /
O=C(NCc1cccnc1)C1CCN(S(=O)(=O)c2cccs2)CC1 | 0.8 | 69* | 0.6 | 24 | 21 | 45

Screens: PubChem BioAssay, several laboratories
